Laboratory results published in PubChem BioAssay.
A number with no mark means an inactive call. For some assays here: Entries with a potency or affinity are not part of this list. Activity calls are given as the source filed them. Unless noted, no rule for the calls is given here.

Key:
[1] = antimalarial activity against Dd2 strain (AID 2302;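 active = growth inhibition above 50% at the single 2 µM test dose, taken to imply half-maximal potency below 2 µM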;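 also: 0% = DMSO untreated growth and 100% = chloroquine plus artemisinin killed control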); conditions: P. falciparum Dd2 in RBCs, LDH growth readout, 72 h; at 2 µM; stronger effect = higher value
[2] = human hepatoma cell viability loss – ATP luminescence, cytotoxicity control for P. falciparum antimalarial project, primary screen (AID 2303;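 active = inhibition above 50%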;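 also: 0% = DMSO wells and 100% = digitonin-killed cells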); conditions: HepG2 viability, 24-48 h, at 10 µM, stronger effect = higher value
[3] = target: L-lactate dehydrogenase (Plasmodium falciparum (isolate CDC / Honduras)) (UniProt Q27743); assay: PfLDH activity inhibition – cell lysate, 3D7 strain, counter-screen for P. falciparum growth inhibition project (AID 2304);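 also: 0% = vehicle and 100% = reference inhibitor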; conditions: P. falciparum 3D7 crude extract, LDH APAD/NBT absorbance; at 2 µM; stronger effect = higher value
[4] = inhibition of 3D7 malaria parasite growth – strain 3D7 (AID 2306);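 also: 0% = DMSO wells and 100% = chloroquine plus artemisinin control wells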; conditions: P. falciparum 3D7 erythrocytic growth, LDH absorbance, 72 h; at 2 µM; stronger effect = higher value
[5] = target: Calcium-dependent protein kinase 1 (Plasmodium falciparum (isolate 3D7)) (UniProt P62344); assay: PfCDPK1 kinase inhibitors, biochemical, TCAMS library (AID 1159585; cut-off not given, nearly all actives have IC50 up to about 0.98 µM;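 also: inhibitors leave more ATP so luminescence rises with inhibition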); conditions: recombinant PfCDPK1, Kinase-Glo ATP depletion luminescence
[6] = target: Plasmodium falciparum protein kinase 6 (PK6, PF3D7_1337100) (UniProt Q8IDW1); assay: PfPK6 kinase inhibitors, biochemical, TCAMS library (AID 1159586); conditions: recombinant PfPK6, Kinase-Glo ATP depletion luminescence
[7] = target: Protein kinase 7 (PK7), Plasmodium falciparum 3D7 (PF3D7_0213400) (UniProt Q7YTF7); assay: inhibition of Plasmodium PK7 catalytic activity – biochemical, TCAMS antimalarial set, Kinase-Glo luminescence (AID 1159587); conditions: recombinant PfPK7, Kinase-Glo ATP depletion luminescence
[8] = target: Calcium-dependent protein kinase 4 (Plasmodium falciparum (isolate 3D7)) (UniProt Q8IBS5); assay: PfCDPK4 kinase inhibitors, biochemical, TCAMS library (AID 1159588; cut-off not given, nearly all actives have IC50 up to about 0.91 µM); conditions: recombinant PfCDPK4, Kinase-Glo ATP depletion luminescence
Chain of Calcium-dependent protein kinase 4 (Plasmodium falciparum (isolate 3D7)) (Q8IBS5 whole entry, looked up): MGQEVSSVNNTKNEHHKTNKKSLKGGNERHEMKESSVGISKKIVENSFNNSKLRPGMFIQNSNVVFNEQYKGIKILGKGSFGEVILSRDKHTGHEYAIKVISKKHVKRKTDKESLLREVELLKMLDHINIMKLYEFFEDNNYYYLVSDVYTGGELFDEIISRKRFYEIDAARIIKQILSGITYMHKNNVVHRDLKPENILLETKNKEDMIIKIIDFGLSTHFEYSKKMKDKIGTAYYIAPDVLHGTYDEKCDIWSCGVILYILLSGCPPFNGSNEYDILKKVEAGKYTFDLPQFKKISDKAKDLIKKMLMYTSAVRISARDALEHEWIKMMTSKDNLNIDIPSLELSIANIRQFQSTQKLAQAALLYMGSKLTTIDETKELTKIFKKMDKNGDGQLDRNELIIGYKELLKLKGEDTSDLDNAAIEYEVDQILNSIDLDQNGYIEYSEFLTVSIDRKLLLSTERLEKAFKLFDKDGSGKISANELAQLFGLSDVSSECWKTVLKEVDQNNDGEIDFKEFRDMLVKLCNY

Chain of Plasmodium falciparum protein kinase 6 (PK6, PF3D7_1337100) (Q8IDW1 1-305): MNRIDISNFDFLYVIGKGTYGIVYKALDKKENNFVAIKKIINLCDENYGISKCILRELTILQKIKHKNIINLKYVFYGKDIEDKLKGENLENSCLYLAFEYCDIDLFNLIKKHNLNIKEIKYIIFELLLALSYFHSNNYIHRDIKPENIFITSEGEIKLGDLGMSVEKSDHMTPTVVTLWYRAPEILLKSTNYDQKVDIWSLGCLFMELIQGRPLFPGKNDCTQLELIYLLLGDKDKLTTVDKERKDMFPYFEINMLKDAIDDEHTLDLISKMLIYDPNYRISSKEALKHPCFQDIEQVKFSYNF
Chain of Calcium-dependent protein kinase 1 (Plasmodium falciparum (isolate 3D7)) (P62344 whole entry, looked up): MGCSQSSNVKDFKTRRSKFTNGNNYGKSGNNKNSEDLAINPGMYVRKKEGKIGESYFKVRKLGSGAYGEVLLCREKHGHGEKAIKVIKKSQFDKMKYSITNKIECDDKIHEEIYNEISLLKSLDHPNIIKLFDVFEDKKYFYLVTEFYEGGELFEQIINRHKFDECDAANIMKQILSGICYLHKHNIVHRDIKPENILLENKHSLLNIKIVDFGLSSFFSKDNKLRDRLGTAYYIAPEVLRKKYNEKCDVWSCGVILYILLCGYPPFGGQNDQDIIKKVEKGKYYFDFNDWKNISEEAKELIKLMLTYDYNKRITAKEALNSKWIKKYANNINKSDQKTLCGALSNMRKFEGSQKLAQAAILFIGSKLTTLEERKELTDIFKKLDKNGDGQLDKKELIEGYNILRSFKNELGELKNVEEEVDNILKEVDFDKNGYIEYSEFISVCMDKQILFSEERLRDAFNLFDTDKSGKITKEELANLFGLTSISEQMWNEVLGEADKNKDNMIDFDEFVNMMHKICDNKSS
Chain of L-lactate dehydrogenase (Plasmodium falciparum (isolate CDC / Honduras)) (Q27743 whole entry, looked up): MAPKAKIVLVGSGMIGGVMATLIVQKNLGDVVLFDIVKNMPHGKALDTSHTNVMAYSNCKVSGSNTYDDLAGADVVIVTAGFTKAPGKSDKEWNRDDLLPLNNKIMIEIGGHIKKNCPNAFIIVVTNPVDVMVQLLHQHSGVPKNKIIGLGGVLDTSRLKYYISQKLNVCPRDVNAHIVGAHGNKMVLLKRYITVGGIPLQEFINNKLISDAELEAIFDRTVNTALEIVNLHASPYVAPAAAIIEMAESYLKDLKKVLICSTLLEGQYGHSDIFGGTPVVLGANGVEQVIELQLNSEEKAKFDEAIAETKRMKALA
Chain of Protein kinase 7 (PK7), Plasmodium falciparum 3D7 (PF3D7_0213400) (Q7YTF7 1-343): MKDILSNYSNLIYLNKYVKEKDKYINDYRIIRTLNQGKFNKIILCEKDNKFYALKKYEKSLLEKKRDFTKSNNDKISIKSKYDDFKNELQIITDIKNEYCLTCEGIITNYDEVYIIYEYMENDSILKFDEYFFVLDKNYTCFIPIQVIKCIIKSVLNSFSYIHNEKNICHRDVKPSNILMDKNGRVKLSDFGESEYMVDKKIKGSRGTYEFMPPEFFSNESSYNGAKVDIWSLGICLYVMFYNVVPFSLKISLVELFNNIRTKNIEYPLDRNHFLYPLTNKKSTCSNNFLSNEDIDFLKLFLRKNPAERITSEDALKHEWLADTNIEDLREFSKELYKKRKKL

SMILES | growth inhibition [1] | inhibition [2] | inhibition [3] [%] | growth inhibition [4] | outcome [5] | outcome [6] | outcome [7] | outcome [8]
Cc1ccc2nc(C)cc(NN=Cc3ccccc3F)c2c1 | 100% (active) | 36% | -3 | 97% (active) | inactive | inactive | inactive | inactive
Cc1nnsc1C(=O)Nc1ccc(-c2cccc(-c3nc4c(C)cccc4[nH]3)c2)cc1 | 47% | 23% | 4 | 98% (active) | inactive | inactive | inactive | inactive
CS(=O)(=O)NCCCNCc1cccc(-c2csc(-c3nc4ccccc4[nH]3)c2)c1 | 9% | 23% | 8 | 95% (active) | inactive | inactive | inactive | inactive
COc1ccc(-c2ccc(NC(=O)c3ccc(Cl)cc3)cc2)cc1CN1CCNCC1 | 24% | 14% | 5 | 99% (active) | inactive | inactive | inactive | inactive
CC1(C)N=C(N)N=C(N)N1CCc1ccccc1 | -1% | 50% (active) | -4 | 93% (active) | inactive | inactive | inactive | inactive
O=C(Nc1ccc(Cl)cc1)Nc1cccc(-c2cccc(-c3nc4ccc(C(F)(F)F)cc4[nH]3)c2)c1 | 97% (active) | 87% (active) | 1 | 99% (active) | inactive | inactive | inactive | inactive
Cc1cc(=O)[nH]c(/N=C(/N)NOCCCc2ccccc2)n1 | 4% | -4% | 3 | 100% (active) | inactive | inactive | inactive | inactive
N#Cc1cccc(COC(=O)C2=C(COc3ccccc3Cl)NC(=O)NC2c2c[nH]c3cnccc23)c1 (stereo not given) | -3% | 0% | -1 | 99% (active) | inactive | inactive | inactive | inactive
Cc1c(C2CCN(CCCCNC(=O)c3ccc(-c4ccc(C#N)cc4)cc3)CC2)c2ccccc2n1CCO | 99% (active) | 28% | 1 | 96% (active) | inactive | inactive | inactive | inactive
Cc1cc(N[C@@H](Cc2ccccc2)C(=O)NC2CCCC2)nc(NCC2CCCCC2)n1 | 96% (active) | 18% | 4 | 101% (active) | inactive | inactive | inactive | inactive
COc1cccc(NC(=O)c2cc([N+](=O)[O-])ccc2NC(=O)CN2CCc3ccccc3C2)c1 | 37% | 5% | -1 | 100% (active) | inactive | inactive | inactive | inactive
COc1ccc2nccc(NN=Cc3cccc(F)c3)c2c1 | 65% (active) | 13% | 2 | 102% (active) | inactive | inactive | inactive | inactive
CN(C)c1nc2cc(-n3cnc4cc(-c5ccc(Cl)cc5)sc4c3=O)ccc2n1CCCN1CCCCC1 | 23% | 55% (active) | 1 | 97% (active) | inactive | inactive | inactive | inactive
Cc1[nH]cnc1CSCCNC(N)=NCCCCCCCCN=C(N)NCCSCc1nc[nH]c1C | 95% (active) | 24% | -10 | 96% (active) | inactive | inactive | inactive | inactive
COCCCNC(=O)[C@H]1CNCCN1C(=O)c1ccccc1 | 95% (active) | 53% (active) | -2 | 97% (active) | inactive | inactive | inactive | inactive
Cc1ccccc1CCNC(=O)c1ccc(N2CCN(c3ccncc3)CC2)nc1 | 20% | 10% | -3 | 95% (active) | inactive | inactive | inactive | inactive
CCCCNC[C@@H](O)[C@H](Cc1ccccc1)NC(=O)c1cc2c3c(c1)c(CC)cn3CCS(=O)(=O)N2C | 98% (active) | -6% | -3 | 99% (active) | inactive | inactive | inactive | inactive
CN(CC1CCC(NC(=O)/C=C/c2ccc(Cl)c(Cl)c2)CC1)C1CCC(c2c[nH]c3ccccc23)CC1 (stereo not given) | 53% (active) | 53% (active) | -3 | 99% (active) | inactive | inactive | inactive | inactive
CN(CCO)Cc1ccc(-c2ccc(NS(=O)(=O)c3cccc4cccnc34)cc2)cc1 | 84% (active) | 28% | -1 | 99% (active) | inactive | inactive | inactive | inactive
Cc1cc(C(=O)Nc2ccc3c(c2)CCN3C2CCN(Cc3ccc(O)cc3)C2)no1 (stereo not given) | 86% (active) | 3% | -1 | 95% (active) | inactive | inactive | inactive | inactive

SMILES | growth inhibition [1] | inhibition [2] | inhibition [3] [%] | growth inhibition [4] | outcome [5] | outcome [6] | outcome [7] | outcome [8]
Oc1ccccc1CN[C@@H]1CCCC[C@H]1NCc1ccccc1O | 66% (active) | 53% (active) | 2 | 96% (active) | inactive | inactive | inactive | inactive
CCc1c(C)nc(-n2nc(C)cc2NC(=O)c2cccc3ccccc23)[nH]c1=O | 89% (active) | 39% | 1 | 98% (active) | inactive | inactive | inactive | inactive
O=C(Nc1ccccc1)N(Cc1cccc(-c2cccc(CNCc3ccc4c(c3)OCO4)c2)c1)C1CCN(Cc2ccccc2)CC1 | 84% (active) | 96% (active) | 0 | 101% (active) | inactive | inactive | inactive | inactive
COc1ccccc1-c1cccc(-c2cccc(NC(=O)c3ccc([N+](=O)[O-])o3)c2)n1 | 59% (active) | 78% (active) | -1 | 97% (active) | inactive | inactive | inactive | inactive
CCCc1ccc(NC(=O)c2cccc(CN3CCCN(Cc4cccc(O)c4)CC3)c2)cc1 | 40% | 15% | -2 | 97% (active) | inactive | inactive | inactive | inactive
Nc1ncc(-c2ccsc2)c2ccc(-c3cc(NCc4ccccc4)ncn3)cc12 | 86% (active) | 0% | 3 | 101% (active) | inactive | inactive | inactive | inactive
COc1ccc(Nc2ccnc3cc(Cl)ccc23)cc1OC | 91% (active) | 36% | 3 | 104% (active) | inactive | inactive | inactive | inactive
O=C(Cc1cn(-c2ccccc2)nc1-c1ccc(Cl)cc1)Nc1nccs1 | 8% | 9% | 1 | 88% (active) | inactive | inactive | inactive | inactive
COc1ccc(CCC(C)(C)NCC(O)c2cccc(C(F)(F)F)c2)cc1 (stereo not given) | 98% (active) | 26% | 3 | 99% (active) | inactive | inactive | inactive | inactive
O=S(=O)(Nc1ccc2nccc(N3CCNCC3)c2c1)c1ccc2c(Cl)cccc2c1 | 2% | 11% | -2 | 100% (active) | inactive | inactive | inactive | inactive
CC(C)C(=O)NC(c1ccc(Cl)cc1)c1ccc2cccnc2c1O (stereo not given) | 70% (active) | 53% (active) | 3 | 91% (active) | inactive | inactive | inactive | inactive
O=C(c1ccc(OCCn2ccnc2)cc1)N1CCC(c2ccc(Br)cc2)C1 (stereo not given) | 99% (active) | 49% | -3 | 100% (active) | inactive | inactive | inactive | inactive
COC(=O)Nc1nc2cc3c(cc2s1)OCCO3 | -1% | -12% | 1 | 99% (active) | inactive | inactive | inactive | inactive
CN(C)c1ccc(C=Cc2nc(=O)c3ccccc3o2)cc1 | 97% (active) | 6% | 0 | 96% (active) | inactive | inactive | inactive | inactive
Cc1cnc(CN(Cc2ccc(-c3ccc(CNCCc4ccc(S(C)(=O)=O)cc4)cn3)cc2)C(=O)c2nn(-c3ccccc3)nc2C)cn1 | 21% | 11% | 0 | 84% (active) | inactive | inactive | inactive | inactive
CN1CCN(C(=O)CN2CCC3(CCC2=O)NC(=O)c2ccccc2O3)CC1 (stereo not given) | 98% (active) | -7% | 2 | 99% (active) | inactive | inactive | inactive | inactive
O=C(Cc1ccc(NC(=O)c2ccc(O)c(-c3ccc(Cl)c(Cl)c3)c2)cc1)NCCc1ccc(Cl)c(Cl)c1 | 88% (active) | -6% | 2 | 99% (active) | inactive | inactive | inactive | inactive
COc1ccc(NC(=O)C=Cc2ccc(Oc3ccccc3Cl)c([N+](=O)[O-])c2)cc1OCCN(C(C)C)C(C)C | 97% (active) | 31% | 2 | 99% (active) | inactive | inactive | inactive | inactive
CC(Cc1ccc(NC(=O)c2ccc(CNCc3ccccc3)cc2)cc1)N(CCc1cccc(Cl)c1)C(=O)OC(C)(C)C (stereo not given) | 2% | 16% | -2 | 95% (active) | inactive | inactive | inactive | inactive
Oc1ccc(CCNc2nc(NCCCOc3ccccc3-c3ccncc3)nc(N3CCNCC3)n2)cc1 | -3% | 8% | 1 | 96% (active) | inactive | inactive | inactive | inactive
